Test results published in article PMC7862700, “An all-to-all approach to the identification of sequence-specific readers for epigenetic DNA modifications on cytosine”.

How the values were obtained:
Test in all cases: DAPPL (digital affinity profiling via proximity ligation, sequencing); 10 mM Tris-HCl pH 7.5, 50 mM NaCl, 1 mM DTT, 4% glycerol, room temperature, 30 min; GST-TFs on glutathione beads, 16-mer random dsDNA library, 0.1% formaldehyde crosslink after washing; high values mean tight binding
FEV = target: T1, FEV (Homo sapiens, UniProt Q99581 1-238); settings: protein: recombinant; tags: N-terminal GST; dsDNA, one strand shown
T1 sequence: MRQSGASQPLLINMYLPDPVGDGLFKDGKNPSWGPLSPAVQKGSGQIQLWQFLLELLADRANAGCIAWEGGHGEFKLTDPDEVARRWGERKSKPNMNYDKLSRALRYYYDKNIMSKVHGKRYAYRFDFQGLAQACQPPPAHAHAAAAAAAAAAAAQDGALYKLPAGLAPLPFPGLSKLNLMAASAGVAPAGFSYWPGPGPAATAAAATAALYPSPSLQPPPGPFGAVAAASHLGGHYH
Procedure, shortened: (§1)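 Binding signal is each hexamer's read frequency for a factor divided by its frequency in the tag-only sample. The factors were GST-fused human transcription factors from yeast, captured on glutathione beads, DNA-barcoded and pooled with that sample. Pools were incubated with 200 nmole of a random double-stranded 16-mer DNA library in Tris/NaCl/DTT/glycerol buffer at room temperature for 30 min, then washed, crosslinked with 0.1% formaldehyde, proximity-ligated with BsaI/T4 ligase (1 h, 37 °C), PCR-amplified and sequenced on an Illumina NextSeq500.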

ETV5 = ETV5 (Homo sapiens, UniProt P41161 1-510); settings: protein: recombinant; tags: N-terminal GST; dsDNA, one strand shown
Sequence of ETV5 (P41161 whole entry): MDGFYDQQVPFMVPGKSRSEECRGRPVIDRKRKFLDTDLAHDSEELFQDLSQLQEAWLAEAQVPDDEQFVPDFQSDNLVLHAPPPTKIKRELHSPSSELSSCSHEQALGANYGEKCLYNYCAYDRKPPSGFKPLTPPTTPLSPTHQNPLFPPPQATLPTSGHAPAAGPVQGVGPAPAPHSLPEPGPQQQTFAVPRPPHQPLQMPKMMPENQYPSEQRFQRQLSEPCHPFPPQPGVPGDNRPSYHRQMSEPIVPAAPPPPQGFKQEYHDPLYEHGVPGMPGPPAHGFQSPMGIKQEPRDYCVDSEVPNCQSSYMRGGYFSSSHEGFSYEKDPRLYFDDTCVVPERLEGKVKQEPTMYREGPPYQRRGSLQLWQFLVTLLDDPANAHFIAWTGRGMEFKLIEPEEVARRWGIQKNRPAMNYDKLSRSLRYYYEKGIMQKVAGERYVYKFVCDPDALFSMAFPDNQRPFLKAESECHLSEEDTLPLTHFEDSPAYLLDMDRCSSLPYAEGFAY
Procedure, shortened: as §1

HSF1 = HSF1 (Homo sapiens, UniProt Q00613 1-529); settings: protein: recombinant; tags: N-terminal GST; chain copies: 3; dsDNA, one strand shown
Sequence of HSF1 (Q00613 whole entry): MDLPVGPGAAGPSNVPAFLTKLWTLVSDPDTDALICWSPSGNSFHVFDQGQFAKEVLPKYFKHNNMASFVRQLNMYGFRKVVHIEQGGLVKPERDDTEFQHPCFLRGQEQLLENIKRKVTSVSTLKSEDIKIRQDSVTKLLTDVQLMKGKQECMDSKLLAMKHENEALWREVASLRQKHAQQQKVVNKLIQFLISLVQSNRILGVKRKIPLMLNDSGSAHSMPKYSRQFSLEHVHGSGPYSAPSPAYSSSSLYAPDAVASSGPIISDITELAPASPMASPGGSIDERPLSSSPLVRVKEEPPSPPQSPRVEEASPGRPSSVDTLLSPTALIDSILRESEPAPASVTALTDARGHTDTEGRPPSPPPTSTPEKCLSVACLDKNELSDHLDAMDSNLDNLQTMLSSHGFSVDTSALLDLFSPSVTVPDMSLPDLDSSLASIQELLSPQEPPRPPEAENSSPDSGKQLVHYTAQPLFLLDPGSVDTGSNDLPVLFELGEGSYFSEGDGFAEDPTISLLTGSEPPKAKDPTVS
Procedure, shortened: as §1

SPIC = target: T2, SPIC (Homo sapiens, UniProt Q8N5J4 1-248); settings: protein: recombinant; tags: N-terminal GST; dsDNA, one strand shown
T2 sequence: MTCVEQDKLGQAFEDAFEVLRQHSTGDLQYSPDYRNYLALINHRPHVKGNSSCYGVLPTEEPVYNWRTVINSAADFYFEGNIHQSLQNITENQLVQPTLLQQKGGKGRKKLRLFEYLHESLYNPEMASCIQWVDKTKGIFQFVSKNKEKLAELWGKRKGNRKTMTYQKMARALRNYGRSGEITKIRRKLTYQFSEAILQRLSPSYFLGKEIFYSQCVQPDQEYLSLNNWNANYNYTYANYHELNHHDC
Procedure, shortened: as §1

ELF4 = ELF4 (Homo sapiens, UniProt Q99607 1-663); settings: protein: recombinant; tags: N-terminal GST; dsDNA, one strand shown
Sequence of ELF4 (Q99607 whole entry): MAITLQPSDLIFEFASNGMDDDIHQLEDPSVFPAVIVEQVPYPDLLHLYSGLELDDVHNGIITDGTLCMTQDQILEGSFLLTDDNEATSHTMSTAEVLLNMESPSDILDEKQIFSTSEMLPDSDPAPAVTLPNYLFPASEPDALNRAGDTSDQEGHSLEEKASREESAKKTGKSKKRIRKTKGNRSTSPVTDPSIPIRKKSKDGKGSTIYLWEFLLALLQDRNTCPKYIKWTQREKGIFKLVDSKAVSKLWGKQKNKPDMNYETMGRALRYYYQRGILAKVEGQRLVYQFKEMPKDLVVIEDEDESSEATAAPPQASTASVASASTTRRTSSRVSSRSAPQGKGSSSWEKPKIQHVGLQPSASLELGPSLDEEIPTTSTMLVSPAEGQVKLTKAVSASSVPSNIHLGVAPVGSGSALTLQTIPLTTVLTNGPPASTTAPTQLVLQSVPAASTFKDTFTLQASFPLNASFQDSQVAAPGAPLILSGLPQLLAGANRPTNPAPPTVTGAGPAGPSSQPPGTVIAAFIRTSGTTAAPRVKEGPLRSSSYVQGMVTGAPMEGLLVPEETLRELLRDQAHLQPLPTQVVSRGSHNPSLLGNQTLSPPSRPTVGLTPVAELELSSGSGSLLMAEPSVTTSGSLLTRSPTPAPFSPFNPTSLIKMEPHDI
Procedure, shortened: as §1

ELK4 = target: T3, ELK4 (Homo sapiens, UniProt P28324-2 1-405); settings: protein: recombinant; tags: N-terminal GST; dsDNA, one strand shown
T3 sequence: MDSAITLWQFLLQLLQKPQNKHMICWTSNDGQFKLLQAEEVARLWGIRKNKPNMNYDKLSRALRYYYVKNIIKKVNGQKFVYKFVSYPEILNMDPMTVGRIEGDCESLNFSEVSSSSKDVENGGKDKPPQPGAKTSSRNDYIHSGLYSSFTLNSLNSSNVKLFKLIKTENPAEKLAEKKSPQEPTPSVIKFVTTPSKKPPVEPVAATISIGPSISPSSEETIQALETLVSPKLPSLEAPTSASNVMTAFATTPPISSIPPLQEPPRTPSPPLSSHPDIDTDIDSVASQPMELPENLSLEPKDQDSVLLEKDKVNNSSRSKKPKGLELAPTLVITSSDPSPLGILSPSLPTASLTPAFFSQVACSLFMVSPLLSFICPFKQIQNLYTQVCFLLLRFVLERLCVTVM
Procedure, shortened: as §1

ETV2 = target: T4, ETV2 (Homo sapiens, UniProt O00321 1-342); settings: protein: recombinant; tags: N-terminal GST; dsDNA, one strand shown
T4 sequence: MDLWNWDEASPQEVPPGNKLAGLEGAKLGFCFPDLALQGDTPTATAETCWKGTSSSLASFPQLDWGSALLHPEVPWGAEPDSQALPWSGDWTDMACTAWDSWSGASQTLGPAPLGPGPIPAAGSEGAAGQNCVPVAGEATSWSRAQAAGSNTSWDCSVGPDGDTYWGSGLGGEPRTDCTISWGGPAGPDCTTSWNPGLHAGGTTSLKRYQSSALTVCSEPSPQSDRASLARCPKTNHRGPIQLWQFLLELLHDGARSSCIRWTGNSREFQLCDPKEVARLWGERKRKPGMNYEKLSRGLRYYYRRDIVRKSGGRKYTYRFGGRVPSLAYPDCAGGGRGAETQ
Procedure, shortened: as §1

ELF3 = target: T5, ELF3 (Homo sapiens, UniProt P78545 1-371); settings: protein: recombinant; tags: N-terminal GST; dsDNA, one strand shown
T5 sequence: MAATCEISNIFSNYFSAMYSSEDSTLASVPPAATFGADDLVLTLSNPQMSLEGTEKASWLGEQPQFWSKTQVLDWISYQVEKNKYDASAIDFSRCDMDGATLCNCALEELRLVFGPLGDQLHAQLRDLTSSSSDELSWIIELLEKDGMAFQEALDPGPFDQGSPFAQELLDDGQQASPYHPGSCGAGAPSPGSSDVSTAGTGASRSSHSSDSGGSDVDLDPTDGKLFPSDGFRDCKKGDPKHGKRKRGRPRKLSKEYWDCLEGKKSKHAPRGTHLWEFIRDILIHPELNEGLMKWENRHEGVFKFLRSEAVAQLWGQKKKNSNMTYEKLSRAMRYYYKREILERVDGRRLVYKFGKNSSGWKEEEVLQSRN
Procedure, shortened: as §1

CRX = CRX (Homo sapiens, UniProt O43186 1-299); settings: protein: recombinant; tags: N-terminal GST; dsDNA, one strand shown
Sequence of CRX (O43186 whole entry): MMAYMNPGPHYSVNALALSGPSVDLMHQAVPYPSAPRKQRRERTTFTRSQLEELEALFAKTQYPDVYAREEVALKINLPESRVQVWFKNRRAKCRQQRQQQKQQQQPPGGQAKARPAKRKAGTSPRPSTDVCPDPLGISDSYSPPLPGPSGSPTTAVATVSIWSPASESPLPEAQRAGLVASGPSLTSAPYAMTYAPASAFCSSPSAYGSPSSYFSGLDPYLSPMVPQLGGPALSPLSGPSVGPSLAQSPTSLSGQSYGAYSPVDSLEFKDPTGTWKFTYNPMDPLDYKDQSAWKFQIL
Procedure, shortened: as §1

ETV1 = ETV1 (Homo sapiens, UniProt P50549 1-477); settings: protein: recombinant; tags: N-terminal GST; dsDNA, one strand shown
Sequence of ETV1 (P50549 whole entry): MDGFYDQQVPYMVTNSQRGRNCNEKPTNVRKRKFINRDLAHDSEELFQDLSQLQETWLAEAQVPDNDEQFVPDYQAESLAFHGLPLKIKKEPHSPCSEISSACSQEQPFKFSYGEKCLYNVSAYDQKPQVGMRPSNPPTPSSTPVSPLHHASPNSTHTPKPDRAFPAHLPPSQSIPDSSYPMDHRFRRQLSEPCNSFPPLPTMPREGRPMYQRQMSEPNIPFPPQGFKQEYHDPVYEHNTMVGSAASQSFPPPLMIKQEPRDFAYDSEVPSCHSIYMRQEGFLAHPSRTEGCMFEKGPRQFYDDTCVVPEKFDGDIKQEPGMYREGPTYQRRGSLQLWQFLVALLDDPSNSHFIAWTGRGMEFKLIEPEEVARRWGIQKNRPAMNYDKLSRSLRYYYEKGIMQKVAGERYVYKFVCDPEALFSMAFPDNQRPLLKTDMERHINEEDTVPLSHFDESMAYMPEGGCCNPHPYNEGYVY
Procedure, shortened: as §1

ERF = target: T6, ERF (Homo sapiens, UniProt P50548 1-548); settings: protein: recombinant; tags: N-terminal GST; dsDNA, one strand shown
T6 sequence: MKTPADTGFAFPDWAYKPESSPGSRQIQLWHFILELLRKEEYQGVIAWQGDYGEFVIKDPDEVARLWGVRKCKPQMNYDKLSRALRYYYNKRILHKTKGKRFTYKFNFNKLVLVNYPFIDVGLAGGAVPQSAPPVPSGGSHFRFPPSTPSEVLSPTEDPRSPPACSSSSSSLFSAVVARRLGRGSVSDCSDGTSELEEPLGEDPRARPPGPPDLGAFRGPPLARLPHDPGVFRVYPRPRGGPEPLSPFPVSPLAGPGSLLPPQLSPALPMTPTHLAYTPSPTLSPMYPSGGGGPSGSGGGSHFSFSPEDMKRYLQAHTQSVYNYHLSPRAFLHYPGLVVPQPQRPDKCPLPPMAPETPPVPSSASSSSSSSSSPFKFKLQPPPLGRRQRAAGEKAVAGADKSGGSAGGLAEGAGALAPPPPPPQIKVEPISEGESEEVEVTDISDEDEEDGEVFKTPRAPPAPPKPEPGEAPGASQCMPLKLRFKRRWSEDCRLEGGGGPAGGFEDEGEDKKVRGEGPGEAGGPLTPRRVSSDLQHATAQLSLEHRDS
Procedure, shortened: as §1

ETV3L = target: T7, ETV3L (Homo sapiens, UniProt Q6ZN32 1-361); settings: protein: recombinant; tags: N-terminal GST; dsDNA, one strand shown
T7 sequence: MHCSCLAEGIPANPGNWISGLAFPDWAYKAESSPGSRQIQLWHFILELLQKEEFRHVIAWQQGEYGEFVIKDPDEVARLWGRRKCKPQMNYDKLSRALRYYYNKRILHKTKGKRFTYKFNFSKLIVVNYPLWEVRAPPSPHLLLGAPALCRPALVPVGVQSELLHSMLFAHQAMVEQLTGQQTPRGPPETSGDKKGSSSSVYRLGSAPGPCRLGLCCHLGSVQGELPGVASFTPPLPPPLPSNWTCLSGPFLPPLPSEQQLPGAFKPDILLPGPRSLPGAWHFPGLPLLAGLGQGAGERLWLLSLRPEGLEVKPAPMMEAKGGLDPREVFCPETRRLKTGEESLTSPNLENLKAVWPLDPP
Procedure, shortened: as §1

ETS2 = target: T8, ETS2 (Homo sapiens, UniProt P15036 1-469); settings: protein: recombinant; tags: N-terminal GST; dsDNA, one strand shown
T8 sequence: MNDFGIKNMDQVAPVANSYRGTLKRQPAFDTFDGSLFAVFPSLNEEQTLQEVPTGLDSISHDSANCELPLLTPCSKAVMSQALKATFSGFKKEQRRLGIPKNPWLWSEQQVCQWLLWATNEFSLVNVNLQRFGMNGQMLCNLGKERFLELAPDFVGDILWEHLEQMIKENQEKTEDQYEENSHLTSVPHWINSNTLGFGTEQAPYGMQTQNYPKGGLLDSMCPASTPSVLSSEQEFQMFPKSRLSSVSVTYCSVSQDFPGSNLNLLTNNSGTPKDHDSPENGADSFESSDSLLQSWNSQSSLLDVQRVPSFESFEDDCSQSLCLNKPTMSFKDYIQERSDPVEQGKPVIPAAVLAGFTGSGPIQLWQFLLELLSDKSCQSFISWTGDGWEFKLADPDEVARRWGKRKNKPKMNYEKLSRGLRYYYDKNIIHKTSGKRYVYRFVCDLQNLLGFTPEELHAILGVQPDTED
Procedure, shortened: as §1

SPDEF = target: T9, SPDEF (Homo sapiens, UniProt O95238 1-335); settings: protein: recombinant; tags: N-terminal GST; dsDNA, one strand shown
T9 sequence: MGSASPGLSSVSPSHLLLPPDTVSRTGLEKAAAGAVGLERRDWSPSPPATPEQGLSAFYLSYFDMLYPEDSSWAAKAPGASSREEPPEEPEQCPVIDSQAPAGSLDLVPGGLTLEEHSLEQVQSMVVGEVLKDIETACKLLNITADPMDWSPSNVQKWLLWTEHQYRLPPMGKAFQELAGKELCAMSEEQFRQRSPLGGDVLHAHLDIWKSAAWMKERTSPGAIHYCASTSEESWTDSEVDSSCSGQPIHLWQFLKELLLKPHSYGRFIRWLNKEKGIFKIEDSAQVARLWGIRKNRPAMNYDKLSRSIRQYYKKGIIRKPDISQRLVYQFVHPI
Procedure, shortened: as §1

ETV7 = target: T10, ETV7 (Homo sapiens, UniProt Q9Y603 1-341); settings: protein: recombinant; tags: N-terminal GST; dsDNA, one strand shown
T10 sequence: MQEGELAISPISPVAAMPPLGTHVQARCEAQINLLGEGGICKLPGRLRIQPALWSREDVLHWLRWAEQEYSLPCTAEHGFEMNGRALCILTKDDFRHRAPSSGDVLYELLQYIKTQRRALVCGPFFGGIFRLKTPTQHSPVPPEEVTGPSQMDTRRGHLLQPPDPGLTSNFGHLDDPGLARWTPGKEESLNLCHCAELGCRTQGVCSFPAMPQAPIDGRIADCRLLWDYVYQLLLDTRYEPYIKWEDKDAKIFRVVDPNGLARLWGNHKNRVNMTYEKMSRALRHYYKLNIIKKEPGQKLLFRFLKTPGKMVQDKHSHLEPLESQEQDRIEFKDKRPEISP
Procedure, shortened: as §1

ELF5 = target: T11, ELF5 (Homo sapiens, UniProt Q9UKW6-2 1-255); settings: protein: recombinant; tags: N-terminal GST; dsDNA, one strand shown
T11 sequence: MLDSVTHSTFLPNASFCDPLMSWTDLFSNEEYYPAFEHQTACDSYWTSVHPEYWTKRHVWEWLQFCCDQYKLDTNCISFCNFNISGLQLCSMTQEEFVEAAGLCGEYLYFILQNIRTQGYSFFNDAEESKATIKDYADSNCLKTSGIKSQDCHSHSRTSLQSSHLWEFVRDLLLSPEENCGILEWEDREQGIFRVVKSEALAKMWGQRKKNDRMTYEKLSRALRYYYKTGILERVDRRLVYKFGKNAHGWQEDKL
Procedure, shortened: as §1

ETV3 = target: T12, ETV3 (Homo sapiens, UniProt P41162-2 1-143); settings: protein: recombinant; tags: N-terminal GST; dsDNA, one strand shown
T12 sequence: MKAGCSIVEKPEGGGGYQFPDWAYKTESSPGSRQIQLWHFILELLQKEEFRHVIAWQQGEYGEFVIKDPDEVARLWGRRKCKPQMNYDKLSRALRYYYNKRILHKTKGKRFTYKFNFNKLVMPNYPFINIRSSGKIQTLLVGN
Procedure, shortened: as §1

ETV6 = ETV6 (Homo sapiens, UniProt P41212 1-452); settings: protein: recombinant; tags: N-terminal GST; dsDNA, one strand shown
Sequence of ETV6 (P41212 whole entry): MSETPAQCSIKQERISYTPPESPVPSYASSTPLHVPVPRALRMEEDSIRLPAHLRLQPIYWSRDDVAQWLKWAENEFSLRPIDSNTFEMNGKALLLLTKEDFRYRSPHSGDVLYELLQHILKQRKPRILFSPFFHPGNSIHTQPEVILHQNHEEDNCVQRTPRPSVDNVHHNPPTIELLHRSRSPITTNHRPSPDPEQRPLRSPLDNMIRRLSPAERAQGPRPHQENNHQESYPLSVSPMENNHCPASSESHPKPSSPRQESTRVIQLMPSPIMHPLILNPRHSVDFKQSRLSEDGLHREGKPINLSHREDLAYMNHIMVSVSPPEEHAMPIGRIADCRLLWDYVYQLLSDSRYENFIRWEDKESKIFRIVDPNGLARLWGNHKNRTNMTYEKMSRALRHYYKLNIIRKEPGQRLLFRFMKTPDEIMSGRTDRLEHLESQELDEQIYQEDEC
Procedure, shortened: as §1

TATTGG was tested, and the binding signal (FEV) was 1.14 fold enrichment (6-mer frequency, TF over GST control), the binding signal (ETV5) was 1.19 fold enrichment (6-mer frequency, TF over GST control) and the binding signal (HSF1) was 1.2 fold enrichment (6-mer frequency, TF over GST control). For the same sequence, the binding signal (SPIC) was 1.19 fold enrichment (6-mer frequency, TF over GST control), the binding signal (ELF4) was 1.21 fold enrichment (6-mer frequency, TF over GST control) and the binding signal (ELK4) was 1.28 fold enrichment (6-mer frequency, TF over GST control). The binding signal (ETV2) was 1.14 fold enrichment (6-mer frequency, TF over GST control), the binding signal (ELF3) was 1.24 fold enrichment (6-mer frequency, TF over GST control) and the binding signal (CRX) was 1.4 fold enrichment (6-mer frequency, TF over GST control). The binding signal (ETV1) was 1.13 fold enrichment (6-mer frequency, TF over GST control), the binding signal (ERF) was 1.2 fold enrichment (6-mer frequency, TF over GST control) and the binding signal (ETV3L) was 1.18 fold enrichment (6-mer frequency, TF over GST control). The binding signal (ETS2) was 1.23 fold enrichment (6-mer frequency, TF over GST control), the binding signal (SPDEF) was 1.23 fold enrichment (6-mer frequency, TF over GST control) and the binding signal (ETV7) was 1.19 fold enrichment (6-mer frequency, TF over GST control). For the same sequence, the binding signal (ELF5) was 1.1 fold enrichment (6-mer frequency, TF over GST control), the binding signal (ETV3) was 1.17 fold enrichment (6-mer frequency, TF over GST control) and the binding signal (ETV6) was 1.21 fold enrichment (6-mer frequency, TF over GST control).
